Our source for the cell viability values is the supplement of paper PMC10981050.

Where “and” joins values, the source holds several entries; their conditions need not be identical. Identical values can stand only once.

Common to all, as to assay: cell viability relative to vehicle control; higher = less cytotoxic
What all share (details): 10 µM

One assay relates to K562. In short, it runs like this: (§1)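 Screening covered the Selleck bioactive, kinase and epigenetic probe libraries, less identity-inconsistent compounds, on CRISPR-edited mutant clones and isogenic wild-type clones of four leukaemia lines. Cells, at 2000 per well in 50 µL medium, received a single 10 µM acoustically dispensed dose. After 48 h the supernatant was removed and CellTiter-Glo luminescence was read. Viability was analysed in Genedata Screener as percent of the on-plate vehicle control.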

In a further assay the test system is MARIMO. In short, it runs like this:
as §1

Another assay relates to MOLM14. Summed up:
as §1

The subject of a further assay is OCI-AML2. In short, it runs like this:
as §1

Take `NC(=O)c1ccccn1` [Picolinamide]: the cell viability (in general, a read-out of living cells in per cent, often relative to untreated cells) is 104% and 95.8% with K562 (SRSF2 genotype: SRSF2 P95H/wt); 100% in the assay with K562 (SRSF2 genotype: SRSF2 wt/wt); 103% in the assay with MARIMO (SRSF2 genotype: SRSF2 P95H/wt); 108% in the assay with MARIMO (SRSF2 genotype: SRSF2 wt/wt); 101% in the assay on MOLM14 (SRSF2 genotype: SRSF2 P95H/wt); 106% in the assay on MOLM14 (SRSF2 genotype: SRSF2 wt/wt). Also, the cell viability with OCI-AML2 (SRSF2 genotype: P95H/wt) came out at 92.7%; with OCI-AML2 (SRSF2 genotype: wt/wt), 110%.
Regarding `O=C1c2ccc(Nc3ccc(F)cc3F)cc2CCc2ccc(OC[C@H](O)CO)cc21` [Skepinone-L], the cell viability in the assay with K562 (SRSF2 genotype: SRSF2 P95H/wt) is 84.7% and 79.7%; in the assay on K562 (SRSF2 genotype: SRSF2 wt/wt), 77.7%; in the assay with MARIMO (SRSF2 genotype: SRSF2 P95H/wt) it was 91.7%; in the assay on MARIMO (SRSF2 genotype: SRSF2 wt/wt), 100%; with MOLM14 (SRSF2 genotype: SRSF2 P95H/wt), 104%; in the assay on MOLM14 (SRSF2 genotype: SRSF2 wt/wt), 102%. The cell viability with OCI-AML2 (SRSF2 genotype: P95H/wt) was 77.2%; in the assay on OCI-AML2 (SRSF2 genotype: wt/wt) it was 73.7%.
As to `Cc1cc(C(C)Nc2ccccc2)c2nc(N3CCOCC3)cc(=O)n2c1` (stereo not given), the cell viability was 92.6% and 97.6% in the assay on K562 (SRSF2 genotype: SRSF2 P95H/wt); 93.3% with K562 (SRSF2 genotype: SRSF2 wt/wt); 90.7% in the assay on MARIMO (SRSF2 genotype: SRSF2 P95H/wt); 90.4% with MARIMO (SRSF2 genotype: SRSF2 wt/wt); 70.9% with MOLM14 (SRSF2 genotype: SRSF2 P95H/wt); 69% with MOLM14 (SRSF2 genotype: SRSF2 wt/wt). The cell viability in the assay on OCI-AML2 (SRSF2 genotype: P95H/wt) turned out to be 73.4%; in the assay on OCI-AML2 (SRSF2 genotype: wt/wt), 76.6%.
Consider `CNC(=O)c1cccc(-c2ccc3c(N4CCOC[C@@H]4C)nc(N4CCOC[C@@H]4C)nc3n2)c1` [Vistusertib (AZD2014)], for which the cell viability is 44.8% and 43.3% with K562 (SRSF2 genotype: SRSF2 P95H/wt); 38.4% in the assay with K562 (SRSF2 genotype: SRSF2 wt/wt); 60.8% with MARIMO (SRSF2 genotype: SRSF2 P95H/wt); 48.5% in the assay on MARIMO (SRSF2 genotype: SRSF2 wt/wt); 35.1% in the assay on MOLM14 (SRSF2 genotype: SRSF2 P95H/wt); 28.9% in the assay with MOLM14 (SRSF2 genotype: SRSF2 wt/wt). Moreover, the cell viability in the assay with OCI-AML2 (SRSF2 genotype: P95H/wt) amounted to 29.2%; with OCI-AML2 (SRSF2 genotype: wt/wt), 28.8%.
Turning to `Cn1c([N+](=O)[O-])cnc1COC(N)=O` [Ronidazole], the cell viability in the assay with K562 (SRSF2 genotype: SRSF2 P95H/wt) is 95.1% and 89%; in the assay on K562 (SRSF2 genotype: SRSF2 wt/wt), 92.3%; with MARIMO (SRSF2 genotype: SRSF2 P95H/wt) it was 97.3%; in the assay with MARIMO (SRSF2 genotype: SRSF2 wt/wt) it was 97.3%; in the assay on MOLM14 (SRSF2 genotype: SRSF2 P95H/wt), 96%; with MOLM14 (SRSF2 genotype: SRSF2 wt/wt), 99.5%. For the same compound, the cell viability stood at 90.8% in the assay on OCI-AML2 (SRSF2 genotype: P95H/wt) and 102% in the assay on OCI-AML2 (SRSF2 genotype: wt/wt).
With `Cc1cnc(-c2cc(N3CCN(C(=O)CCS(C)(=O)=O)CC3)ncc2Cl)c(C)c1`, the cell viability in the assay with K562 (SRSF2 genotype: SRSF2 P95H/wt) was 98.7% and 98.8%; in the assay with K562 (SRSF2 genotype: SRSF2 wt/wt), 96.3%; in the assay with MARIMO (SRSF2 genotype: SRSF2 P95H/wt) it was 101%; in the assay on MARIMO (SRSF2 genotype: SRSF2 wt/wt) it was 110%; in the assay on MOLM14 (SRSF2 genotype: SRSF2 P95H/wt), 100%; in the assay with MOLM14 (SRSF2 genotype: SRSF2 wt/wt), 104%. Besides, the cell viability in the assay on OCI-AML2 (SRSF2 genotype: P95H/wt) worked out at 96.2%; in the assay on OCI-AML2 (SRSF2 genotype: wt/wt), 105%.
For `Oc1cc2c(cc1O)[C@@H]1c3ccc(O)c(O)c3OC[C@]1(O)C2` [Hematoxylin (Hydroxybrazilin)], the cell viability is 97% and 94.6% in the assay with K562 (SRSF2 genotype: SRSF2 P95H/wt); 94.1% in the assay with K562 (SRSF2 genotype: SRSF2 wt/wt); 95.7% in the assay with MARIMO (SRSF2 genotype: SRSF2 P95H/wt); 98.5% in the assay on MARIMO (SRSF2 genotype: SRSF2 wt/wt); 99.8% with MOLM14 (SRSF2 genotype: SRSF2 P95H/wt); 99.7% with MOLM14 (SRSF2 genotype: SRSF2 wt/wt). Further, the cell viability with OCI-AML2 (SRSF2 genotype: P95H/wt) was 101%; with OCI-AML2 (SRSF2 genotype: wt/wt), 98.4%.
As for `O=C(/C=C/c1ccc(O)c2c1[C@H](C(=O)O)[C@@H](c1ccc(O)c(O)c1)O2)O[C@H](Cc1ccc(O)c(O)c1)C(=O)O` [Lithospermic acid], the cell viability in the assay on K562 (SRSF2 genotype: SRSF2 P95H/wt) was 96.8% and 101%; in the assay on K562 (SRSF2 genotype: SRSF2 wt/wt) it was 96%; with MARIMO (SRSF2 genotype: SRSF2 P95H/wt) it was 97.9%; in the assay with MARIMO (SRSF2 genotype: SRSF2 wt/wt) it was 88.7%; in the assay with MOLM14 (SRSF2 genotype: SRSF2 P95H/wt), 104%; in the assay with MOLM14 (SRSF2 genotype: SRSF2 wt/wt) it was 99.9%. For the same compound, the values for the cell viability in the assay on OCI-AML2 (SRSF2 genotype: P95H/wt) and with OCI-AML2 (SRSF2 genotype: wt/wt) were 88.6% and 97.6%, respectively.
As for `Nc1nc(-c2nn(Cc3ccccc3F)c3ncccc23)ncc1C1CC1`, the cell viability with K562 (SRSF2 genotype: SRSF2 P95H/wt) is 110% and 114%; in the assay with K562 (SRSF2 genotype: SRSF2 wt/wt), 95.3%; with MARIMO (SRSF2 genotype: SRSF2 P95H/wt), 103%; in the assay with MARIMO (SRSF2 genotype: SRSF2 wt/wt), 101%; in the assay with MOLM14 (SRSF2 genotype: SRSF2 P95H/wt), 104%; in the assay with MOLM14 (SRSF2 genotype: SRSF2 wt/wt) it was 104%. The cell viability in the assay with OCI-AML2 (SRSF2 genotype: P95H/wt) is 83.9%; in the assay with OCI-AML2 (SRSF2 genotype: wt/wt) it was 86.4%.
Regarding `CC(=O)Oc1ccccc1C(=O)Nc1ncc([N+](=O)[O-])s1` [Nitazoxanide (Alinia, Annita)], the cell viability is 78.4% and 85.8% in the assay on K562 (SRSF2 genotype: SRSF2 P95H/wt); 78.4% with K562 (SRSF2 genotype: SRSF2 wt/wt); 94.8% in the assay with MARIMO (SRSF2 genotype: SRSF2 P95H/wt); 90.9% with MARIMO (SRSF2 genotype: SRSF2 wt/wt); 92.5% in the assay on MOLM14 (SRSF2 genotype: SRSF2 P95H/wt); 89.7% in the assay on MOLM14 (SRSF2 genotype: SRSF2 wt/wt). In addition, the cell viability is 87.5% in the assay on OCI-AML2 (SRSF2 genotype: P95H/wt) and 85.5% with OCI-AML2 (SRSF2 genotype: wt/wt).
